The campaign covered roughly 69,000 compounds. About 8,600 (12%) showed an effect of 50% or more. The sample holds strong results, similar compounds and a random draw of the others, so the mix is not that of the screen.
What follows are compounds tested on Plasmodium berghei (assay: Screen against P. berghei liver stage (PbLuc), transformed with Luciferase, at 10uM). Conditions: tested at 10 uM.
Format: functional, HepG2

Row | SMILES | INHIBITION
1 | CCc1ccc(CNC(=O)N2CCN(Cc3cc(C)on3)CC2)s1 | 7.12%
2 | CCC(=O)NCc1ccc(N2CCCCC2)cc1 | -0.578%
3 | CC(C)N1CCN(C(=O)c2csc3nc(-c4ccc(Cl)cc4)cn23)CC1 | 37.9%
4 | Cc1cc(CN2C[C@@H](N3CCN(C)CC3)[C@H]3OCCC[C@H]32)oc1C | -30%
5 | CCCS(=O)(=O)N1C[C@@H]2CN(Cc3ccco3)CCO[C@@H]2C1 | -32.6%
6 | Cc1cc(-c2c(C)c(-c3cnn(C)c3)nc(N)c2C#N)oc1C | 31.6%
7 | Cc1cc2ccccc2n1CCC(=O)NCCCc1nnc(N)s1 | 0.426%
8 | CN(CC(=O)N1CCCC1)C(=O)Cc1csc(-c2ncccn2)n1 | 30.057%
9 | Fc1ccc(Cn2ncc3c2CN(c2ncccn2)C3)cc1 | -1.91%
10 | Cc1nsc(NC(=O)N2CCCCC2CCO)n1 (configuration not stated) | 66.5%
11 | CN(C)CC1(O)CCCN(c2ccnc3c(C(F)(F)F)cccc23)C1 (configuration not stated) | 7.24%
12 | Cc1noc(C2CCCCN2C(=O)NCc2ccco2)n1 (configuration not stated) | 26.4%
13 | COCCNS(=O)(=O)c1cccc(CSC)c1 | 20.2%
14 | Cc1ncsc1CN1C[C@@H]2COC[C@]2(C(=O)NCC2CC2)C1 | 39.2%
15 | COc1cccc([C@@H]2CCN(Cc3ccc4ccccc4n3)C[C@H]2O)c1 | -18.4%
16 | O=C(NC(c1ccc(Cl)cc1)C(F)(F)F)c1nc(=O)[nH][nH]1 (configuration not stated) | 66.8%
17 | CCOc1cc(CNc2nnn(C)n2)ccc1OCc1ccc(Cl)cc1 | 63.1%
18 | CCc1ccc(C(=O)O)cc1S(=O)(=O)Nc1ccc2c(c1)OCCO2 | 28%
19 | Cn1cc(-c2c(C#N)c(N)nc3c2CCc2[nH]ccc2-3)cn1 | 60.1%
20 | COCCNC(=O)[C@H]1CN(c2nnc(C)s2)C[C@H]2OCC[C@@H]12 | 52.9%
21 | O=C1NCCN1C(CNS(=O)(=O)C1CC1)Cc1cccc(F)c1 (configuration not stated) | 20.1%
22 | CN(C)Cc1csc(-c2nccn2Cc2ccsc2)c1 | 66.1%
23 | O=C(NCCCO)c1cnc(-c2ccccc2)nc1O | 48.5%
24 | N#CC1(NC(=O)c2ccc(F)cc2OC(F)F)CCOCC1 | 8.12%
25 | CNC(=O)[C@H]1C[C@@H]2CN(S(=O)(=O)c3cccc(F)c3)C[C@@H]2N1C | -23.8%
26 | Cc1ncncc1-c1ccnc(N(C)C)n1 | 4.08%

Row | SMILES | INHIBITION
27 | NCC1CCCCN1C(=O)Cc1cccc(Br)c1 (configuration not stated) | -0.159%
28 | Nc1ncnc2c1ncn2[C@H]1CCN(Cc2ccsc2)CC[C@@H]1O | 17.4%
29 | O=C(c1ccsc1)N1C[C@@H]2OCCN(CCN3CCCC3)[C@@H]2C1 | 82.3%
30 | O=C(CSC1CCc2ccccc2NC1=O)NC1CC1 (configuration not stated) | -41.4%
31 | CNc1nc(CNC(=O)Nc2cccc(CN(C)C)c2)cs1 | -0.74%
32 | Cc1nnc(N2CCCC3(CN(c4ccccn4)CCO3)C2)o1 (configuration not stated) | -34%
33 | Cn1cc(CN2CCS(=O)(=O)C(C)(C)C2)cn1 | 44.3%
34 | NC(=O)C(NC1CCN(CC2CCCCC2)CC1)c1ccccc1 (configuration not stated) | -139%
35 | Cc1ccc(C(=O)N2CCC3(CCCC3)CC2)c(=O)[nH]1 | 37.1%
36 | CCN1CCO[C@@H]2CN(C(=O)COC3CCCC3)C[C@@H]2C1 | 0.804%
37 | CN(C)c1cncc(C2CCCN2S(=O)(=O)c2cn(C)cn2)n1 (configuration not stated) | 32.8%
38 | Cc1nc(CN)cc(N2CCC(O)(c3ccc(Cl)cc3)CC2)n1 | 3.82%
39 | CCc1nc(NCCCn2cccn2)c2c(n1)c(C)nn2C | 10.3%
40 | CC(O)CN1CCN(C(=O)c2cc(Cl)cc3cccnc23)CC1 (configuration not stated) | 2.75%
41 | CCCc1noc(CS(=O)(=O)CC(=O)NC(C)CCC)n1 (configuration not stated) | 58.3%
42 | Cc1ccc(CNC(=O)C2=NOC3(CCCNC3)C2)cc1 (configuration not stated) | -13.1%
43 | COC(=O)c1ccc(-c2cc(C(F)(F)F)cc(N(C)C)n2)cc1 | 23.6%
44 | Nc1cc(-c2cc(C(=O)O)ccc2Cl)c2cc[nH]c2n1 | 15.2%
45 | CN(C)C(=O)[C@H]1C[C@H]2CN(c3ncccn3)C[C@@H]1O2 | -5.63%
46 | Cc1noc(C)c1CCC(=O)N1CCCN(Cc2cccs2)CC1 | 52%
47 | O=C(c1ccc(-c2ccc(O)nc2)s1)N1CCCCC1 | -69.6%
48 | COc1cc(OC)cc(-c2cc(N)on2)c1 | 12.8%
49 | Cn1ccc(C(=O)NCc2ccc(N3CCCCCC3)nc2)cc1=O | 17.4%
50 | O=C(c1cc(=O)n(-c2ccccc2)[nH]1)N1CCOCC(O)C1 (configuration not stated) | 0.546%
51 | O=C(N1CCCC1)N1CCCC(c2nccn2Cc2ccncc2)C1 (configuration not stated) | -14.6%
52 | CC(C)C(NC(=O)c1ccc(=O)[nH]c1)c1nnc2n1CCNCC2 (configuration not stated) | 12.6%
